Test results taken from PubChem BioAssay (NCATS).
Inconclusive results are not listed. The source made the active and inactive calls. Calls follow the shape of the dose curve; as a rule, active = well fitted curve in the direction sought with a large enough effect; inconclusive = small, poorly fitted or top-dose-only effect, or another doubt; inactive = no such curve, though single readings can be large; an effect the other way counts as inactive or inconclusive. Where a SMILES comes first, the peptide text is derived from it. [ ]: non-standard residue; d: D form.

Tests used:
[1] = molecular target: Glutathione peroxidase 1 (Homo sapiens) (UniProt P07203); experiment: Primary qHTS Assay for Inhibitors of Recombinant Selenoprotein Glutathione Peroxidase 1 (GPX1) (AID 1845191); also: nearly all actives have a fitted effect of over 65% in size; as to activity, negative = inhibition: % is scaled to controls: 0 for no effect and ±100 for the full control effect
Glutathione peroxidase 1 (Homo sapiens), sequence (P07203 whole entry, looked up): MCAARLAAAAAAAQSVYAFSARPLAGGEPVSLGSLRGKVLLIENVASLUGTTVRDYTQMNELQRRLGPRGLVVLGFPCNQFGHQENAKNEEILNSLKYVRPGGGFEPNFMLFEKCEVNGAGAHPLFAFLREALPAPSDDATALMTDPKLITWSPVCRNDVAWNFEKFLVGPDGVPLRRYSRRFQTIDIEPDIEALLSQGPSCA
How it was run: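 NADPH consumption tracked by fluorescence at 340/450 nm between t=0 and t=15 min, room temperature. Final mix: 10 nM GPX1, 100 nM glutathione reductase, 1 mM GSH, 0.5 mM NADPH, 0.5 mM cumene hydroperoxide, 0.01% BSA; 30 min compound–enzyme preincubation.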

[2] = molecular target: Phospholipid hydroperoxide glutathione peroxidase GPX4 (Homo sapiens) (UniProt P36969); experiment: Primary qHTS Assay for Inhibitors of Recombinant Selenoprotein Glutathione Peroxidase 4 (GPX4) (AID 1845192); also: nearly all actives have a fitted effect of over 65% in size
Phospholipid hydroperoxide glutathione peroxidase GPX4 (Homo sapiens), sequence (P36969 whole entry, looked up): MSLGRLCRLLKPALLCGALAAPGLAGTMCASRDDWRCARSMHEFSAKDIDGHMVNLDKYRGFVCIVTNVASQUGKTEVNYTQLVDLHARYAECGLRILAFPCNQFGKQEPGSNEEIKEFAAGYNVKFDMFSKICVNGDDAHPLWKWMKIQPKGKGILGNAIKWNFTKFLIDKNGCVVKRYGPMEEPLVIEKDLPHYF
How it was run: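 NADPH consumption followed by fluorescence at 340/450 nm, t=0 and after 15 min at room temperature. Reaction started with cumene hydroperoxide (0.5 mM final) after 30 min compound–GPX4 preincubation; final 200 nM GPX4, 100 nM GR, 1 mM GSH, 0.5 mM NADPH.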

[3] = molecular target: Luciferin 4-monooxygenase (Photinus pyralis) (UniProt P08659); experiment: Primary firefly luciferase (FLuc) qHTS assay for identification of artifact compounds. (AID 1845220); also: nearly all actives have a fitted effect of over 60% in size
How it was run: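 Cell-free, 1536-well qHTS. Buffer pH 7.6 with 0.01% Tween-20 and 0.05% BSA; 10 uM D-luciferin, 10 uM ATP; 10 nM P. pyralis luciferase; luminescence after 5 min.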

[4] = Primary fluorescence-based thiol-reactive (MSTI) qHTS assay for identification of artifact compounds. (AID 1845221); also: nearly all actives have a fitted effect of over 65% in size; also: potency is read from the fitted curve at half-maximal effect;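 as to activity change, negative = thiol reactive: series mostly up to about 54 µM; thiol-reactive compounds lower the probe fluorescence signal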
How it was run: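 qHTS titration of compound; 4 uM MSTI, PBS pH 7.4, 2% DMSO; 1 h RT, dark; fluorescence 525/598 nm; normalized to Acetyl-MSTI and MSTI; 4-parameter Hill fit.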

[5] = test system: Nanoluciferase (engineered Oplophorus gracilirostris luciferase); experiment: Primary Nanoluciferase (NLuc) qHTS assay for identification of artifact compounds. (AID 1845222);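 also: series mostly up to about 54 µM; 0% = DMSO and -100% = no enzyme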
How it was run: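 Compounds are pinned into diluted (1:55) conditioned medium of NLuc-expressing S16 cells and held 15 min at room temperature protected from light. Nano-Glo substrate follows, and luminescence is read 5 min later.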

[6] = Primary redox qHTS assay for identification of artifact compounds. (AID 1845223);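 also: 0% = DMSO and 100% = reference compound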
How it was run: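 Redox-cycling detection via DTT (250 uM final) oxidation coupled to Amplex Red (25 uM)/HRP (250 mU/mL) in HBSS. 15 min preincubation plus 30 min after DTT, room temperature. Ex/Em 525/598 nm; 4-parameter Hill fit against DMSO and 10 uM DA3003.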

C/C(=C\CO)CC/C=C(\C)C(=O)O[C@H]1[C@H](OC2OC=C(C(=O)O)C3CCC(C)(O)C23)O[C@H](CO)[C@@H](O)[C@@H]1O (stereo partly drawn)
inactive: Potency [1] | Potency [2] | Potency [3] | Potency [5] | Potency [6]
active: Potency [4] 11.6 µM

CC(C)C1=CC2=CCC3[C@](C)(CCC[C@@]3(C)C(=O)O)C2CC1O (stereo partly drawn)
inactive: Potency [1] | Potency [2] | Potency [3] | Potency [4] | Potency [5] | Potency [6]

C/C(=C\CCC(C)(O)c1ccc(C)cc1)C(=O)O (stereo not drawn)
inactive: Potency [1] | Potency [2] | Potency [3] | Potency [4] | Potency [5] | Potency [6]

C1CCN2CC3C[C@@H](CN4CCCC[C@@H]34)[C@H]2C1
inactive: Potency [1] | Potency [2] | Potency [3] | Potency [4] | Potency [5] | Potency [6]

N#CCc1ccc(O)cc1O[C@@H]1O[C@H](CO)[C@@H](O)[C@H](O)[C@H]1O
inactive: Potency [1] | Potency [2] | Potency [3] | Potency [5] | Potency [6]
active: Potency [4] 13.1 µM

O=C(/C=C/c1ccc(O)cc1)OCC1=C[C@@H](O)[C@@H]2C=CO[C@@H](O[C@@H]3O[C@H](CO)[C@@H](O)[C@H](O)[C@H]3O)[C@H]12
active: Potency [4] 5.82 µM
inactive: Potency [1] | Potency [2] | Potency [3] | Potency [5] | Potency [6]

CC(=O)N[C@H](Cc1ccc(O)cc1)C(=O)N[C@H](CCCN=C(N)N)C(=O)N[C@H](Cc1ccccc1)C(N)=O (Ac-[dY]-[dR]-[dF]-NH2)
inactive: Potency [1] | Potency [2] | Potency [3] | Potency [4] | Potency [5] | Potency [6]

C/C=C(\C)C(=O)O[C@H]1[C@H](O)[C@]2(COC(C)=O)[C@H](O)C[C@]3(C)C(=CCC4[C@@]5(C)CC[C@H](O[C@@H]6O[C@H](C(=O)O)[C@@H](O[C@@H]7O[C@H](CO)[C@@H](O)[C@H](O)[C@H]7O)[C@H](O)[C@H]6O[C@@H]6O[C@H](CO)[C@@H](O)[C@H](O)[C@H]6O)[C@](C)(CO)C5CC[C@]43C)[C@@H]2CC1(C)C (stereo partly drawn)
inactive: Potency [1] | Potency [2] | outcome [3] inactive [at 11.6 µM] | activity change, negative = thiol reactive [4] 113% [at 11.5 µM] | activity, negative = inhibition [5] 4.32% [at 11.6 µM] | redox activity (% of DA3003) [6] 2.47% [at 11.5 µM]

CCC(CCO[C@@H]1O[C@H](CO[C@H]2OC[C@](O)(CO)[C@H]2O)[C@@H](O)[C@H](O)[C@H]1O)C(C)(C)O (stereo partly drawn)
inactive: Potency [1] | Potency [2] | Potency [3] | Potency [4] | Potency [5] | Potency [6]

CC(=O)OC1C=C(C(=O)O)C2(CO)CCC(C)C(C)(CCc3ccoc3)C2C1 (stereo not drawn)
inactive: Potency [1] | Potency [2] | Potency [3] | Potency [4] | Potency [5] | Potency [6]

CC1=CC(=O)C2C(C)(C)CCCC2(C)C12CCC1(COC(=O)C1)O2 (stereo not drawn)
inactive: Potency [1] | Potency [2] | Potency [3] | Potency [5] | Potency [6]
active: Potency [4] 7.36 µM

COC(=O)C1C(CC(C)=O)C=CC(O)C12Oc1cc(C)cc(O)c1C2=O (stereo not drawn)
inactive: Potency [1] | Potency [2] | Potency [3] | Potency [5] | Potency [6]
active: Potency [4] 5.85 µM

C=C(C(=O)O)C1CCC(C)C2CCC(=O)OC2(C)C1 (stereo not drawn)
active: Potency [4] 11.9 µM
inactive: Potency [1] | Potency [2] | Potency [3] | Potency [5] | Potency [6]

CC(=O)O[C@@H]1[C@@H](OC(=O)/C=C/c2ccccc2)[C@H](C)O[C@@H](O[C@H]2[C@@H]3C=CO[C@@H](O[C@@H]4O[C@H](CO)[C@@H](O)[C@H](O)[C@H]4O)[C@@H]3[C@@]3(CO)O[C@@H]23)[C@@H]1OC(C)=O
inactive: Potency [1] | Potency [2] | Potency [3] | Potency [4] | Potency [5] | Potency [6]

C=CC1(C)CC(OC(=O)C(=C)C(O)COC(C)=O)C(C(=C)C(=O)OC)C(O)C1C(=C)CO (stereo not drawn)
inactive: Potency [1] | Potency [2] | Potency [3] | Potency [4] | Potency [5] | Potency [6]

C=C1CCC2C(C)(CO[C@@H]3O[C@H](CO)[C@@H](O)[C@H](O)[C@H]3O)C(O)CCC2(C)C1C(=O)CC1=CCOC1=O (stereo partly drawn)
inactive: Potency [1] | Potency [2] | Potency [3] | Potency [5] | Potency [6]
active: Potency [4] 10.3 µM

CC[C@H](C)/C=C(C)/C=C/C(=O)Cc1cc(O)c(C)c(O)c1C=O
active: Potency [4] 14.7 µM
inactive: Potency [1] | Potency [2] | Potency [3] | Potency [5] | Potency [6]

COc1c2c(c(C)c3c1C(=O)OC3)O[C@@]1(C)C[C@@H](O)[C@]34O[C@](OC)(CC[C@]3(C)[C@H]1C2)OC4(C)C
inactive: Potency [1] | Potency [2] | Potency [3] | Potency [4] | Potency [5] | Potency [6]

OC1COC(OCC2OC(OCCc3ccccc3)C(O)C(O)C2O)C(O)C1O (stereo not drawn)
active: Potency [4] 4.12 µM
inactive: Potency [1] | Potency [2] | Potency [3] | Potency [5] | Potency [6]

CC1=CC2(O)/C=C/C(C)(O)CC(O)/C=C/C(=O)OC23C(=O)NC(CC(C)C)C3C1C (stereo not drawn)
inactive: Potency [1] | Potency [2] | Potency [3] | Potency [4] | Potency [5] | Potency [6]

C=C1[C@H]2[C@H](O[C@@H]3O[C@H](COC(=O)/C=C/c4cc(OC)c(O)c(OC)c4)[C@@H](O)[C@H](O)[C@H]3O)OC=C(C(=O)O)[C@H]2C[C@@H]1O
inactive: Potency [1] | Potency [2] | Potency [3] | Potency [5] | Potency [6]
active: Potency [4] 7.07 µM

CCCC1=CC2=C(CO1)C(=O)C(C)(OC(=O)c1c(C)cc(OC)cc1O)C(O)C2 (stereo not drawn)
inactive: Potency [1] | Potency [2] | Potency [3] | Potency [4] | Potency [5] | Potency [6]

COc1ccc(C[C@H](N)C(=O)N[C@H]2[C@@H](O)[C@H](n3cnc4c(N(C)C)ncnc43)O[C@@H]2CO)cc1
inactive: Potency [1] | Potency [2] | Potency [3] | Potency [4] | Potency [5] | Potency [6]
